# Measurements from PubChem BioAssay (NCI).
# The panel holds about 83,000 compounds, 20% with a hit somewhere; the sample as a whole holds those more often.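 Step 1: grow cells in 96-well plates. Step 2: add test compound at a single concentration. Step 3: incubate 48 h. Step 4: record percent growth.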 A number with no mark means an inactive call. Calls of active or inactive are those of the source. How the source made its calls: active means growth percent below 10; inactive means the rest.
# Columns and labels:
# Assay in all cases: NCI-60 one-dose screen, 48 h (100 = growth as untreated, 0 = no growth, -100 = all killed)
# Conditions in all cases: 10 µM unless noted
# DU-145 prostate = tested on: DU-145 prostate
# K-562 leukemia = tested on: K-562 leukemia
# MALME-3M melanoma = tested on: MALME-3M melanoma
# MDA-MB-231 breast = tested on: MDA-MB-231 breast
# RXF 393 renal = tested on: RXF 393 renal
# SF-268 CNS = tested on: SF-268 CNS
# SF-295 CNS = tested on: SF-295 CNS
# SF-539 CNS = tested on: SF-539 CNS
# UACC-257 melanoma = tested on: UACC-257 melanoma
# M14 melanoma = tested on: M14 melanoma
# HCT-15 colon = tested on: HCT-15 colon
# HT29 colon = tested on: HT29 colon
# SNB-75 CNS = tested on: SNB-75 CNS
# SNB-19 CNS = tested on: SNB-19 CNS
# U251 CNS = tested on: U251 CNS
# PC-3 prostate = tested on: PC-3 prostate
# SK-MEL-5 melanoma = tested on: SK-MEL-5 melanoma
# UACC-62 melanoma = tested on: UACC-62 melanoma
# LOX IMVI melanoma = tested on: LOX IMVI melanoma
# SK-MEL-28 melanoma = tested on: SK-MEL-28 melanoma
SMILES,growth (DU-145 prostate),growth (K-562 leukemia),growth (MALME-3M melanoma),growth (MDA-MB-231 breast),growth (RXF 393 renal),growth (SF-268 CNS),growth (SF-295 CNS),growth (SF-539 CNS),growth (UACC-257 melanoma),growth (M14 melanoma),growth (HCT-15 colon),growth (HT29 colon),growth (SNB-75 CNS),growth (SNB-19 CNS),growth (U251 CNS),growth (PC-3 prostate),growth (SK-MEL-5 melanoma),growth (UACC-62 melanoma),growth (LOX IMVI melanoma),growth (SK-MEL-28 melanoma)
Clc1ccc2nc(-c3ccc(-c4ccc(/C=N/NC5=NCCN5)cc4)s3)cn2c1,101%,4.14% (active),94.3%,96.3%,82.5%,94.2%,97.2%,83.1%,101%,97.7%,-27.3% (active),38.8%,83.9%,97.1%,97.5%,89.4%,93%,102%,97.9%,99.5%
COc1cc(NCc2cn(-c3ccc(C(=O)O)cc3)nc2-c2ccc(C(=O)O)cc2)cc(OC)c1OC,93.8%,107%,80.8%,76.4%,105%,95.6%,102%,90.2%,99.7%,96.5%,106%,106%,77.8%,97.4%,92.2%,96.9%,95.2%,94.4%,95.9%,103%
CC(C)=CC/C=C(/C)[C@H]1CC[C@]2(C)[C@@H]1CC[C@@H]1[C@@]3(C)CC/C(=N/O)C(C)(C)[C@@H]3CC[C@]12C,73.7% [100 µM],33.9% [100 µM],81% [100 µM],50.5% [100 µM],61.3% [100 µM],72% [100 µM],64.2% [100 µM],64% [100 µM],59.5% [100 µM],61.1% [100 µM],57.2% [100 µM],23.2% [100 µM],69.4% [100 µM],67.3% [100 µM],50.9% [100 µM],29.4% [100 µM],18.2% [100 µM],43.1% [100 µM],59.6% [100 µM],73.3% [100 µM]
C#C[C@]1(O)CC[C@H]2[C@@H]3CC=C4c5nc(Nc6ccccn6)sc5CC[C@]4(C)[C@H]3CC[C@@]21C,17.2%,2.53% (active),10.9%,-23.1% (active),-66% (active),-24% (active),-72.2% (active),-64.7% (active),-54.7% (active),-35.9% (active),1.7% (active),16.9%,-42.4% (active),11%,-26.2% (active),-28.6% (active),-82.2% (active),-28.4% (active),-68% (active),-68.2% (active)
CC(=O)OC[C@]12CC[C@@H](C(=O)CBr)[C@@H]1[C@H]1CC[C@@H]3[C@@]4(C)CCCNC(C)(C)[C@@H]4CC[C@@]3(C)[C@]1(C)CC2,-94.7% [100 µM] (active),5.86% [100 µM] (active),-75.7% [100 µM] (active),-71.8% [100 µM] (active),-81.9% [100 µM] (active),-65.5% [100 µM] (active),-85.4% [100 µM] (active),-81.4% [100 µM] (active),-76.6% [100 µM] (active),-48.5% [100 µM] (active),-74.7% [100 µM] (active),-81.9% [100 µM] (active),-98.3% [100 µM] (active),-93.4% [100 µM] (active),-88.6% [100 µM] (active),-76.6% [100 µM] (active),-91.7% [100 µM] (active),-90.9% [100 µM] (active),-91.6% [100 µM] (active),-86.7% [100 µM] (active)
CCn1cc(-c2ccnc(NCCNS(=O)(=O)c3cccc4ccccc34)c2)c(-c2cccc(O)c2)n1,97.9%,75.7%,109%,108%,92.9%,94.7%,101%,104%,109%,103%,96.7%,92.9%,107%,106%,53%,83.2%,95.8%,97.2%,111%,107%
